Holding throughout (assay): DAPPL (digital affinity profiling via proximity ligation, sequencing); 10 mM Tris-HCl pH 7.5, 50 mM NaCl, 1 mM DTT, 4% glycerol, room temperature, 30 min; GST-TFs on glutathione beads, 16-mer random dsDNA library, 0.1% formaldehyde crosslink after washing; high values mean tight binding
In one assay the target is T1, FLI1 (Homo sapiens, UniProt Q01543 1-452).
T1 sequence: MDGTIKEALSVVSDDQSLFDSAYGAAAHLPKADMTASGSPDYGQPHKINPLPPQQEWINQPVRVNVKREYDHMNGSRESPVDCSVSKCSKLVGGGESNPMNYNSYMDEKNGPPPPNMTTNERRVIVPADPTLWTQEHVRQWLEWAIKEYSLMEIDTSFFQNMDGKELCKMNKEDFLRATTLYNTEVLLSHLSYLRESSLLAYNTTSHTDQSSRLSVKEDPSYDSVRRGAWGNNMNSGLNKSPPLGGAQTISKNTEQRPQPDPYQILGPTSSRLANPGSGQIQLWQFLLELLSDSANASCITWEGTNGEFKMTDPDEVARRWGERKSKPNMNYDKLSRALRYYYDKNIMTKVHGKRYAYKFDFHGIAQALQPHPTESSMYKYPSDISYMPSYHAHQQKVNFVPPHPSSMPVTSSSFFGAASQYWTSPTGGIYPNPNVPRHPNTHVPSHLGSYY
The note with it: protein: recombinant; tags: N-terminal GST; dsDNA, one strand shown. A digest of the protocol: (§1)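 The binding signal reported is, for every hexamer, its read frequency for a factor over its read frequency for the tag-only sample. Reads came from pools of yeast-expressed, GST-fused human transcription factors on glutathione beads, barcoded with DNA and mixed with that sample, which were incubated with 200 nmole of a random double-stranded 16-mer DNA library in Tris/NaCl/DTT/glycerol buffer at room temperature for 30 min. After washing, the pools were crosslinked with 0.1% formaldehyde, proximity-ligated with BsaI/T4 ligase for 1 h at 37 °C, PCR-amplified and sequenced on an Illumina NextSeq500.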

The target in another assay is T2, ELK1 (Homo sapiens, UniProt P19419 1-428).
T2 sequence: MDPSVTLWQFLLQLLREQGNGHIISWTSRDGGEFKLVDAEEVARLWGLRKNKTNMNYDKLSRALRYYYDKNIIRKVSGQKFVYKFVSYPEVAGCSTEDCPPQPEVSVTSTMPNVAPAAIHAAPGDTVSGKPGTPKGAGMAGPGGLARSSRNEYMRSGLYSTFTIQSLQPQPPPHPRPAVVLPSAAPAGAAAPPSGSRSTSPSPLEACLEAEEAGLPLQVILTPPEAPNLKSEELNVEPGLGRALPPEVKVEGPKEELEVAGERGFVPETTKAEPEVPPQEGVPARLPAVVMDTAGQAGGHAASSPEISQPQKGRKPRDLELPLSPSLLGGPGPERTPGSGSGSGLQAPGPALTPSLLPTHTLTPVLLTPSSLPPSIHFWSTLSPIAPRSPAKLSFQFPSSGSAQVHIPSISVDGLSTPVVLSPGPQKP
The following applies: protein: recombinant; tags: N-terminal GST; dsDNA, one strand shown. The procedure, abridged:
as §1

For the next assay, the target named is T3, GABPA (Homo sapiens, UniProt Q06546 1-454).
T3 sequence: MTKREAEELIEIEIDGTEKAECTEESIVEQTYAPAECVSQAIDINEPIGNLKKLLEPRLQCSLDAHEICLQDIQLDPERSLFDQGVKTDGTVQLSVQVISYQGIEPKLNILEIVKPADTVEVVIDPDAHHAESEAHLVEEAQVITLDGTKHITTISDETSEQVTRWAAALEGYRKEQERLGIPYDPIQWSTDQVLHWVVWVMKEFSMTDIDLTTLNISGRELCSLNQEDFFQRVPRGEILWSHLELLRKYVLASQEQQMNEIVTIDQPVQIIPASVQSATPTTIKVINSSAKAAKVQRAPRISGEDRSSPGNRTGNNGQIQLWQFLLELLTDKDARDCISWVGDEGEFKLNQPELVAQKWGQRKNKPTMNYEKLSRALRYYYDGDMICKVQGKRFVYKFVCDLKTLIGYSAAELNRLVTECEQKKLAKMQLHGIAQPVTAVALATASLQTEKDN
The note with it: protein: recombinant; tags: N-terminal GST; dsDNA, one strand shown. A digest of the protocol: as §1

The target in another assay is T4, ERG (Homo sapiens, UniProt P11308 1-479).
T4 sequence: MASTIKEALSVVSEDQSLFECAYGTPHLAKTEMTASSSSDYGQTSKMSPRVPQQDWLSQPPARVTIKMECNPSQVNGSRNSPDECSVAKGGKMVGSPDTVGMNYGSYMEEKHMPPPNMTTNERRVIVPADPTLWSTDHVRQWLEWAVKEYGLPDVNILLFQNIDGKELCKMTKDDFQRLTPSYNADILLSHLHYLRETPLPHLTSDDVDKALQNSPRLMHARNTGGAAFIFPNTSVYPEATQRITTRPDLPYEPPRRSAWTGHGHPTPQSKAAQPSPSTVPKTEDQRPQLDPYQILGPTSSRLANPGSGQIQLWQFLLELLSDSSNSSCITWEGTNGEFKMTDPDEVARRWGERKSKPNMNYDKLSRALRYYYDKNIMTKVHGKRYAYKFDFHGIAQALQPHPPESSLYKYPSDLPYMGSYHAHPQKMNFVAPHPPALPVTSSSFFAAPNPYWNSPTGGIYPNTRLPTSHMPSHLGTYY
The note with it: protein: recombinant; tags: N-terminal GST; dsDNA, one strand shown. The procedure, abridged:
as §1

For a further assay, the target named is ELF1 (Homo sapiens, UniProt P32519 1-619). The following applies: protein: recombinant; tags: N-terminal GST; dsDNA, one strand shown. A digest of the protocol:
as §1

The target in another assay is T5, EHF (Homo sapiens, UniProt Q9NZC4 1-300).
T5 sequence: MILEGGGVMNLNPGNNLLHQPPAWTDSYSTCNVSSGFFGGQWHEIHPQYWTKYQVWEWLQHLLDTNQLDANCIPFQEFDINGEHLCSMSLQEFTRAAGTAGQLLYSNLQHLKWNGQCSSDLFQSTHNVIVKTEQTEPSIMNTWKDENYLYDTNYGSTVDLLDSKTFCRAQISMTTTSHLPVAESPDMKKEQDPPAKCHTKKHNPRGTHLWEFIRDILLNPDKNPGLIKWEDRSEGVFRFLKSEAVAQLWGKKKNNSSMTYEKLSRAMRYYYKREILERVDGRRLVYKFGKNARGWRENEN
The note with it: protein: recombinant; tags: N-terminal GST; dsDNA, one strand shown. The procedure, abridged: as §1

A further assay addresses SPI1 (Homo sapiens, UniProt P17947 1-270). The following applies: protein: recombinant; tags: N-terminal GST; dsDNA, one strand shown. The procedure, abridged: as §1
The next assay has as its target SPIB (Homo sapiens, UniProt Q01892 1-262). The note with it: protein: recombinant; tags: N-terminal GST; dsDNA, one strand shown. A digest of the protocol:
as §1

The target of another assay is T6, ELK3 (Homo sapiens, UniProt P41970 1-407).
T6 sequence: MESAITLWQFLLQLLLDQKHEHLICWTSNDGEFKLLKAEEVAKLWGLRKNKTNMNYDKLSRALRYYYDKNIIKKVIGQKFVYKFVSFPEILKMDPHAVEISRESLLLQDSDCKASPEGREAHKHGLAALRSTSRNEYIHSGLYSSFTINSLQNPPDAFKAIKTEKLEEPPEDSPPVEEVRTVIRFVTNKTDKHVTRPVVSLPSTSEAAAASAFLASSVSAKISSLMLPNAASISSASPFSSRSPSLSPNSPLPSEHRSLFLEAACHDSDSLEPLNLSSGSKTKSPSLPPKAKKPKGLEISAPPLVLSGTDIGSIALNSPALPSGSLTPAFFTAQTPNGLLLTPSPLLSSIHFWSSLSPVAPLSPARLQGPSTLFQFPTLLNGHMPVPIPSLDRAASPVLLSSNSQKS
The following applies: protein: recombinant; tags: N-terminal GST; dsDNA, one strand shown. The procedure, abridged: as §1

In a further assay the target is T7, FEV (Homo sapiens, UniProt Q99581 1-238).
T7 sequence: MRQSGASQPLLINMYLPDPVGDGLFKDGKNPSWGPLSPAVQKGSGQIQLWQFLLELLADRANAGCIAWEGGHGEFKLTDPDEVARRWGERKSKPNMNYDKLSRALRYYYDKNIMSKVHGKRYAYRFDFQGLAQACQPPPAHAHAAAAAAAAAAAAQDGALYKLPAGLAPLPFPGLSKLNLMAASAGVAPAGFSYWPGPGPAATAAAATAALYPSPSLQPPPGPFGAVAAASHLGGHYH
The note with it: protein: recombinant; tags: N-terminal GST; dsDNA, one strand shown. A digest of the protocol: as §1

The target of the next assay is ETV5 (Homo sapiens, UniProt P41161 1-510). The note with it: protein: recombinant; tags: N-terminal GST; dsDNA, one strand shown. A digest of the protocol:
as §1

The next assay concerns the target HSF1 (Homo sapiens, UniProt Q00613 1-529). The following applies: protein: recombinant; tags: N-terminal GST; chain copies: 3; dsDNA, one strand shown. A digest of the protocol:
as §1

The target in a further assay is T8, SPIC (Homo sapiens, UniProt Q8N5J4 1-248).
T8 sequence: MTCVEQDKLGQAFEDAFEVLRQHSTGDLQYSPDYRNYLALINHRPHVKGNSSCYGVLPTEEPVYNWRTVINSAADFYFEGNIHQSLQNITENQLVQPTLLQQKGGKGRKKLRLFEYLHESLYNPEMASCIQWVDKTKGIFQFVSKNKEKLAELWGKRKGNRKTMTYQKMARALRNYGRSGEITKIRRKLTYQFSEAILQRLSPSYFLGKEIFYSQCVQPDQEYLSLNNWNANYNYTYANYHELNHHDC
The following applies: protein: recombinant; tags: N-terminal GST; dsDNA, one strand shown. The procedure, abridged: as §1

The target of a further assay is ELF4 (Homo sapiens, UniProt Q99607 1-663). The note with it: protein: recombinant; tags: N-terminal GST; dsDNA, one strand shown. The procedure, abridged:
as §1

For another assay, the target named is T9, ELK4 (Homo sapiens, UniProt P28324-2 1-405).
T9 sequence: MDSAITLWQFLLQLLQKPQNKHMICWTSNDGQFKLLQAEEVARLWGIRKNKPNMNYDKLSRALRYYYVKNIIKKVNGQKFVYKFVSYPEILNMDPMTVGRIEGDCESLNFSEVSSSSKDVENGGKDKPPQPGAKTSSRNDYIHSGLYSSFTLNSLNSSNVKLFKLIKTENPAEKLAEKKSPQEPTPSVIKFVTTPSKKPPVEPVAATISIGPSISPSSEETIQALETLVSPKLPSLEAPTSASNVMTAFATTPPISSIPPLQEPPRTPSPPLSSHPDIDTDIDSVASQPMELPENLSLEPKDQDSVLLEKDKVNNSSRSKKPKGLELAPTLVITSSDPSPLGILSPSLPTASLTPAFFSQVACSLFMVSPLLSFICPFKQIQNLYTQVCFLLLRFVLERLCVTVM
The note with it: protein: recombinant; tags: N-terminal GST; dsDNA, one strand shown. The procedure, abridged: as §1

The target in a further assay is T10, ETV2 (Homo sapiens, UniProt O00321 1-342).
T10 sequence: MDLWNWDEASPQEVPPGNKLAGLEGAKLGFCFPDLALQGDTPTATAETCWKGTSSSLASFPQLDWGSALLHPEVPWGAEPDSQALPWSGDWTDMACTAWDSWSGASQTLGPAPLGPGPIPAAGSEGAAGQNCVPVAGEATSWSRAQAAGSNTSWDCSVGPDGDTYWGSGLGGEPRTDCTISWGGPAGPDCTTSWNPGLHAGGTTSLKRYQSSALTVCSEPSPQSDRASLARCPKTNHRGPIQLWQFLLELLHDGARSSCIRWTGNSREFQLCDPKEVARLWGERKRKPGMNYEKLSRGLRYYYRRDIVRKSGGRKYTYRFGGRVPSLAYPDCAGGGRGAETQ
The following applies: protein: recombinant; tags: N-terminal GST; dsDNA, one strand shown. A digest of the protocol:
as §1

A further assay deals with T11, ELF3 (Homo sapiens, UniProt P78545 1-371).
T11 sequence: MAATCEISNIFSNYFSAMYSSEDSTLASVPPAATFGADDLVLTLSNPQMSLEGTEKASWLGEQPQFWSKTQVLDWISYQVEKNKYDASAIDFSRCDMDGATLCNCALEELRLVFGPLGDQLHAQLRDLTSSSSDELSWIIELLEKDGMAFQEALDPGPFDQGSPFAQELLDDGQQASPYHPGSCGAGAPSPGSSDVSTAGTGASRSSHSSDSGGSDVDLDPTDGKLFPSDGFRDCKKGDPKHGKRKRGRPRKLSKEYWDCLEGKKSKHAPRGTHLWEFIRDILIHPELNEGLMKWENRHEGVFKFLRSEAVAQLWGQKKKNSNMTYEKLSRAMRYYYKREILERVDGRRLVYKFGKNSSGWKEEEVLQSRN
The note with it: protein: recombinant; tags: N-terminal GST; dsDNA, one strand shown. A digest of the protocol: as §1

The target of the next assay is CRX (Homo sapiens, UniProt O43186 1-299). The note with it: protein: recombinant; tags: N-terminal GST; dsDNA, one strand shown. A digest of the protocol: as §1
CRX, sequence (O43186 whole entry): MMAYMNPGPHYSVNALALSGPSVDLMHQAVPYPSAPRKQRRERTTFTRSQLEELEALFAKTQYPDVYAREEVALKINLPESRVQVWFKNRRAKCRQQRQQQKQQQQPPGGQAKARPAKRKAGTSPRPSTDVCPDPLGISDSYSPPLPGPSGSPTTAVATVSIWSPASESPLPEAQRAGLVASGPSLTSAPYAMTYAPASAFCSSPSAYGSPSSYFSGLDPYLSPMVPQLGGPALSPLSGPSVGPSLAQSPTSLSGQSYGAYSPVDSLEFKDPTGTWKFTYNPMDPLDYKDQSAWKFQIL
The target of the next assay is ETV1 (Homo sapiens, UniProt P50549 1-477). The note with it: protein: recombinant; tags: N-terminal GST; dsDNA, one strand shown. A digest of the protocol:
as §1

ELF1, sequence (P32519 whole entry): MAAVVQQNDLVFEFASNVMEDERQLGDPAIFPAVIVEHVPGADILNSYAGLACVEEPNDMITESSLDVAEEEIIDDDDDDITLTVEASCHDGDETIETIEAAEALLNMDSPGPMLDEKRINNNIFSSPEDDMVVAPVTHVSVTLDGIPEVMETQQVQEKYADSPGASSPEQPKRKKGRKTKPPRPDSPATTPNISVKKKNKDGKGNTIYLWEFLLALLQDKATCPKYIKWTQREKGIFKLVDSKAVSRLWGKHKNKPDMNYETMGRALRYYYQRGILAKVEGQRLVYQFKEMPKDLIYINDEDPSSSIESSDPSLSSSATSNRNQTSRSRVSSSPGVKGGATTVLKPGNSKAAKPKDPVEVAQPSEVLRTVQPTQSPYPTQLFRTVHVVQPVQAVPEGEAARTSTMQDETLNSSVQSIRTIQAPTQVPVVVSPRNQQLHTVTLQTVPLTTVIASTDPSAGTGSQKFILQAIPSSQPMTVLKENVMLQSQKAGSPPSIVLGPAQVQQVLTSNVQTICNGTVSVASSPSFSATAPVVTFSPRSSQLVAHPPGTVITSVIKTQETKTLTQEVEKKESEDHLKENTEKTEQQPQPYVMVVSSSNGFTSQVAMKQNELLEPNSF
ETV5, sequence (P41161 whole entry): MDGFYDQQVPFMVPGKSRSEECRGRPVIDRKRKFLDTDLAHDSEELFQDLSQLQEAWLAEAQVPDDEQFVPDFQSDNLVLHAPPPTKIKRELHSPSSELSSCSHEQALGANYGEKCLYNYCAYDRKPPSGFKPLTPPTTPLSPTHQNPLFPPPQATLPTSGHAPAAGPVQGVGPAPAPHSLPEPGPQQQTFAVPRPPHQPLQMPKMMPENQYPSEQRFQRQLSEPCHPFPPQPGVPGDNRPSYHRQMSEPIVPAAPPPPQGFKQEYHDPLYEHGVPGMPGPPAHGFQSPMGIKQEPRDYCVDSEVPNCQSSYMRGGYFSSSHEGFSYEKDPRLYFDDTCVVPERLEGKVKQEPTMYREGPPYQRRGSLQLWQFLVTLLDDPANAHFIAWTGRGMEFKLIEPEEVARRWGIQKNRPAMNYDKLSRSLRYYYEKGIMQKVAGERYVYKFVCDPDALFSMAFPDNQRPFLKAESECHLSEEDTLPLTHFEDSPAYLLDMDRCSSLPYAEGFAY
HSF1, sequence (Q00613 whole entry): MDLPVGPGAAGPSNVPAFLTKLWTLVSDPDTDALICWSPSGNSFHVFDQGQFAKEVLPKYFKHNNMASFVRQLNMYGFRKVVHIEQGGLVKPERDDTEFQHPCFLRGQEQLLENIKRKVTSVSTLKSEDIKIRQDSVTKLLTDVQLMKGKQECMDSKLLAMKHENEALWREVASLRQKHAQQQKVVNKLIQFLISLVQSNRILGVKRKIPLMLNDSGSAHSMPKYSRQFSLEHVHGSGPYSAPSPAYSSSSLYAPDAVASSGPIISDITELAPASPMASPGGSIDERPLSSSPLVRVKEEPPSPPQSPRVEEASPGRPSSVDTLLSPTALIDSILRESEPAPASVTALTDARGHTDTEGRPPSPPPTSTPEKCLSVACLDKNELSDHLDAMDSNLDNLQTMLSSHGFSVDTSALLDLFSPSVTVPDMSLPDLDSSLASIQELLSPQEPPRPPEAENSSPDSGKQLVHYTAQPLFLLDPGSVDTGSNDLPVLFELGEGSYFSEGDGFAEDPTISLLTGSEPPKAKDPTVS
ELF4, sequence (Q99607 whole entry): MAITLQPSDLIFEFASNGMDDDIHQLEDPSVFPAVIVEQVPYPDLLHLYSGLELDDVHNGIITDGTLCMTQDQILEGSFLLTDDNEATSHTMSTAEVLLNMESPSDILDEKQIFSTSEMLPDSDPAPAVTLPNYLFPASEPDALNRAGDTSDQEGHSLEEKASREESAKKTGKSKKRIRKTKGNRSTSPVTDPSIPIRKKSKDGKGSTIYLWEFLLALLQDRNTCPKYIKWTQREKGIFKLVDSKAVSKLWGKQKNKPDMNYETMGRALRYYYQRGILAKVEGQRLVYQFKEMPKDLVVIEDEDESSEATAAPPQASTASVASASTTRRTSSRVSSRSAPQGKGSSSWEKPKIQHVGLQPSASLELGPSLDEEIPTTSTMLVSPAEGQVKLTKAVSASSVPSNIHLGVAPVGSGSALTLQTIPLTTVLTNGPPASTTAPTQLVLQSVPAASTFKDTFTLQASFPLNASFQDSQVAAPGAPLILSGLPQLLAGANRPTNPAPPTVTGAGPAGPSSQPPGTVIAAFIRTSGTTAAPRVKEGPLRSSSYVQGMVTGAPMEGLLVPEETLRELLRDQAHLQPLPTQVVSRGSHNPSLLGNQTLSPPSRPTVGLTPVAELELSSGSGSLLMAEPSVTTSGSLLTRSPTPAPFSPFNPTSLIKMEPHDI
SPIB, sequence (Q01892 whole entry): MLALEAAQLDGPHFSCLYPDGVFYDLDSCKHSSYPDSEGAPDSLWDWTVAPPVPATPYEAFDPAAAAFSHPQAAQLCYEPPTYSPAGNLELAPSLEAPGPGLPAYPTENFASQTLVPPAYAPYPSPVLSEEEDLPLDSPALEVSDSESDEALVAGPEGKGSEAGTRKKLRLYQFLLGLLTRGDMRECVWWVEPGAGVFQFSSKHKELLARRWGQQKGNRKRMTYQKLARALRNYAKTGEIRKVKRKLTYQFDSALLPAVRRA
ETV1, sequence (P50549 whole entry): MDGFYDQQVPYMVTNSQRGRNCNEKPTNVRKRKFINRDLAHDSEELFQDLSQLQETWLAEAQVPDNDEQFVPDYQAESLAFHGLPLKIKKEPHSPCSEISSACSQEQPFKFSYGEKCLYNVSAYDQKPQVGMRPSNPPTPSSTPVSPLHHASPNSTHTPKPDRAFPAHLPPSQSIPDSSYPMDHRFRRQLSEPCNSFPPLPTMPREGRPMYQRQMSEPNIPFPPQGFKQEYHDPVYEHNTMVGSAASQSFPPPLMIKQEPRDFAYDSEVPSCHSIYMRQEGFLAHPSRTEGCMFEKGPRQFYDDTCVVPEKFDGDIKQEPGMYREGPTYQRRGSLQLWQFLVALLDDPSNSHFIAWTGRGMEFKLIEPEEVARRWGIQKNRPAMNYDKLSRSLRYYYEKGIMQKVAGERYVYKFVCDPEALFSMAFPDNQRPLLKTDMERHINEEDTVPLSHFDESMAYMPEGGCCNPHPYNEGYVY

Consider CGAAAA, for which the binding signal with FLI1 was 1.07 fold enrichment (6-mer frequency, TF over GST control); with ELK1, 1.07 fold enrichment (6-mer frequency, TF over GST control); with GABPA, 1.17 fold enrichment (6-mer frequency, TF over GST control); in the assay with ERG it was 1.06 fold enrichment (6-mer frequency, TF over GST control); with ELF1, 1.05 fold enrichment (6-mer frequency, TF over GST control); in the assay with EHF, 1.14 fold enrichment (6-mer frequency, TF over GST control). Further, the binding signal is 1.1 fold enrichment (6-mer frequency, TF over GST control) with SPI1; 1.04 fold enrichment (6-mer frequency, TF over GST control) in the assay with SPIB; 1.01 fold enrichment (6-mer frequency, TF over GST control) with ELK3; 1.04 fold enrichment (6-mer frequency, TF over GST control) with FEV; 1.13 fold enrichment (6-mer frequency, TF over GST control) in the assay with ETV5; 1.85 fold enrichment (6-mer frequency, TF over GST control) with HSF1. Further, the binding signal with SPIC is 1.07 fold enrichment (6-mer frequency, TF over GST control); with ELF4, 1.11 fold enrichment (6-mer frequency, TF over GST control); with ELK4, 1.12 fold enrichment (6-mer frequency, TF over GST control); with ETV2, 1.04 fold enrichment (6-mer frequency, TF over GST control); with ELF3 it was 1.01 fold enrichment (6-mer frequency, TF over GST control); with CRX, 1.12 fold enrichment (6-mer frequency, TF over GST control). In addition, in the assay with ETV1, the binding signal was 1.06 fold enrichment (6-mer frequency, TF over GST control).

(Values after publication PMC7862700, “An all-to-all approach to the identification of sequence-specific readers for epigenetic DNA modifications on cytosine”.)
